A selection: hits, their analogues and other compounds. The true share with any hit is near 4.2%.
D1 agonist = human D1 receptor agonism. P21728. HEK293 T-REx D1 cells, calcium flux, agonist mode. activation, % at 2 µM. 360,000 compounds, 1% hits; in the data active = activation above about 30%; also: 0% is about no effect
Target sequence (P21728 whole entry, looked up): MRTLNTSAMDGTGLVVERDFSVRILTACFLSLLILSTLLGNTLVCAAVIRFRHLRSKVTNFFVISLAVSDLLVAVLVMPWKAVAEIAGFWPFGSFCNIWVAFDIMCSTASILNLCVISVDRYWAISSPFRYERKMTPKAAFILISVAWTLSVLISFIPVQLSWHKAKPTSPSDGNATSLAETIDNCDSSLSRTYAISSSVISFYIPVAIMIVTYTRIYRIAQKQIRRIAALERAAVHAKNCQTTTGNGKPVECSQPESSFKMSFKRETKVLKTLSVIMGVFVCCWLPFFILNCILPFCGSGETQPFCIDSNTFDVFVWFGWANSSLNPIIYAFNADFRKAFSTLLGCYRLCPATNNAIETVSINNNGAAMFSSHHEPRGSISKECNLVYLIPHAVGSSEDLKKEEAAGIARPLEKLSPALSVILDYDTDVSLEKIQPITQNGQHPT
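Inducible HEK293 T-REx D1 cells, force-coupled to calcium signalling, were plated at 4000 cells/well with tetracycline and held overnight at 30 C. After no-wash calcium dye loading, compound-evoked calcium rise over 180 s flagged agonists.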
TRPV1 PAM = human TRPV1 potentiation; TRPV1-expressing cells, Fluo-8 calcium influx, capsaicin EC20 potentiation; potentiation, % at 8.33 µM; 320,000 compounds, 0.02% hits; AID 540277; Q8NER1; in the data active = potentiation above about 80%; inconclusive = between about 30% and that limit; also: 0% is about no effect
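Fluo-8 calcium influx in TRPV1-expressing cells, kinetic read (ex 480/em 520 nm). Compound added and read 3 min for agonist activity, followed by capsaicin at EC20 final and 2 min further read for enhancement.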
D1 potentiator = enhances dopamine response at the human D1 receptor; P21728; potentiation, % at 10 µM; HEK293 TREx D1 cells, calcium flux, dopamine EC20 potentiation; 360,000 compounds, 0.036% hits; in the data active = potentiation above about 30%; also: 0% is about no effect
D1 antagonist = blocks dopamine activation of the human D1 receptor | activity change, negative = inhibition, % at 10 µM | HEK293 TREx D1 cells, calcium flux, dopamine EC80; stronger effect = lower value | 360,000 compounds, 3.2% hits; in the data active = activity change below about -30%; also: % is scaled to controls: 0 for no effect and ±100 for the full control effect
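Inducible Hek293 Trex D1 cells (tetracycline, overnight, 30 C). Calcium dye 30–90 min RT. Antagonist mode: EC80 dopamine added after 180 s compound read.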
TRPV1 agonist = activates the human vanilloid receptor TRPV1. TRPV1-expressing cells, Fluo-8 calcium influx, agonist mode. activation, % at 8.33 µM. 320,000 compounds, 0.19% hits. AID 540275; in the data active = activation above about 80%; inconclusive = between about 30% and that limit; also: 0% is about no effect
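Cells expressing TRPV1 were dye-loaded with Fluo-8 and read kinetically: 10 s baseline, 3 min after compound (agonist portion), then 2 min after EC20 capsaicin (allosteric enhancer portion). Calcium-bound dye fluorescence at 480/520 nm.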
* = called active by the depositor.

For Cc1ccc(Cn2c(CNC(=O)c3ccc(Cl)c([N+](=O)[O-])c3)nc3cccnc32)cc1 the results were D1 agonist 2, D1 potentiator 0 and D1 antagonist -11.
Screening CC(C)CCNC(=O)CCCN1C(=O)c2ccccc2Sc2ncccc21 returned D1 agonist 0, D1 potentiator -4 and D1 antagonist -21.
O=C(c1cccc(OC2CCN(Cc3ccc(F)cc3Cl)CC2)c1)N1CCCC1 was read as D1 agonist 6, TRPV1 PAM -25, D1 potentiator -7, D1 antagonist -33* and TRPV1 agonist inconclusive.
CCc1cccc(C)c1Nc1c(-c2ccc(N3CCOCC3)cc2)nc2ncccn12 was read as D1 agonist 32*, D1 potentiator -1 and D1 antagonist 11.
Screening Cn1nc(C(=O)NNC(=O)COc2ccccc2)c2ccccc2c1=O returned D1 agonist 0, TRPV1 PAM -3, D1 potentiator 1, D1 antagonist -35* and TRPV1 agonist -4.
`CC1CCc2c(sc(NC(=O)CSc3ncnc4c3cnn4-c3ccccc3Cl)c2C#N)C1` (stereo not given) gave D1 agonist 1, TRPV1 PAM 7, D1 potentiator -1, D1 antagonist -39* and TRPV1 agonist 0.
`COc1ccc(C)cc1NC(=O)CSc1ccc(-c2sc(C)nc2C)nn1` gave D1 agonist 10, TRPV1 PAM -5, D1 potentiator -2, D1 antagonist -50* and TRPV1 agonist 17.
Screening CCOC(=O)c1[nH]c(CN2CCN(c3ccc(OC)cc3)CC2)c(C(=O)OCC)c1C returned D1 agonist 64*, TRPV1 PAM 28, D1 antagonist 13 and TRPV1 agonist 26.
For Cc1c(CC(Cl)(Cl)Cl)c2c(n1O)CC(C)(C)CC2=O the results were D1 agonist 26, TRPV1 PAM -5, D1 potentiator -3, D1 antagonist -46* and TRPV1 agonist 5.
`CC(C)Cn1c(-c2ccc(S(=O)(=O)N3CCCC3)cc2)csc1=Nc1ccccc1` gave D1 agonist 0, D1 potentiator -3 and D1 antagonist 5.
Cc1c(C2=CCN(S(=O)(=O)c3ccc(Br)cc3)CC2)c2ccccc2n1CC(=O)N1CCCC1 was read as D1 agonist 9, D1 potentiator 3 and D1 antagonist 8.
For S=C(NCc1ccc(Cl)cc1)Nc1ccc(Cl)cc1Cl the results were D1 agonist 19, TRPV1 PAM -3, D1 potentiator -11, D1 antagonist -21 and TRPV1 agonist inconclusive.
CCCCC(=O)N1CCc2cc(OC)c(OC)cc2C1COc1ccc(OC)cc1 (stereo not given) was read as D1 agonist -5, D1 potentiator -2 and D1 antagonist -8.
`O=C(CCCCCn1c(=O)[nH]c2ccccc2c1=O)NCCCN1CCN(c2ccccc2F)CC1` gave D1 agonist 1, TRPV1 PAM 0, D1 potentiator -3, D1 antagonist -91* and TRPV1 agonist -2.
`COc1cccc(C2=NOC(C(=O)Nc3cc(C)nn3-c3ccccc3)C2)c1OC` (stereo not given) gave D1 agonist 6, TRPV1 PAM 0, D1 potentiator 0, D1 antagonist 5 and TRPV1 agonist 0.
Screening Fc1ccc([C@@H]2CCNC[C@H]2COc2ccc3c(c2)OCO3)cc1 returned D1 agonist 59*, TRPV1 PAM 0, D1 potentiator 0, D1 antagonist -37* and TRPV1 agonist 16.
Screening O=[N+]([O-])c1ccc(NC2CCCC2)cc1 returned D1 agonist 9, TRPV1 PAM 0, D1 potentiator 3, D1 antagonist -17 and TRPV1 agonist 2.
Screening CCN(CC(=O)Nc1c(F)cccc1F)C(=O)c1ccc2c(=O)n3c(nc2c1)CCC3 returned D1 agonist 0, TRPV1 PAM 6, D1 potentiator -1, D1 antagonist 0 and TRPV1 agonist -2.
For CCn1nc(-c2ccccc2)c(-c2ccccc2)c(C(=O)Nc2nc(C)c(C(C)=O)s2)c1=O the results were D1 agonist 3, D1 potentiator 0 and D1 antagonist 11.
CCN1CCN(c2ncc3c(n2)CCN(Cc2sccc2C)C3)CC1 was read as D1 agonist 6, D1 potentiator 0 and D1 antagonist -9.
For CN(C)CCN(C(=O)c1ccc2ccccc2c1)c1nc2ccc(F)cc2s1 the results were D1 agonist 3, TRPV1 PAM -1, D1 potentiator -4, D1 antagonist -12 and TRPV1 agonist 2.
Screening Cn1c(SCc2ccc(Br)cc2)nnc1-c1cccs1 returned D1 agonist 1, TRPV1 PAM -14, D1 potentiator -6, D1 antagonist 7 and TRPV1 agonist 14.
CC(=O)c1ccc(OCC(O)CN2CCN(c3ccccn3)CC2)cc1 (stereo not given) was read as D1 agonist 2, D1 potentiator -6 and D1 antagonist -60*.
`COc1ccc(C(=O)Nc2cc(C(C)=O)c(C)oc2=O)cc1` gave D1 agonist 2, TRPV1 PAM 6, D1 potentiator 0, D1 antagonist 6 and TRPV1 agonist -1.
`O=[N+]([O-])c1ccccc1OCCN1CCCC1` gave D1 agonist 5, TRPV1 PAM 13, D1 potentiator -4, D1 antagonist -38* and TRPV1 agonist 1.
`CC(=O)N1CCCC1c1nc2ccccc2n1Cc1cccc(Cl)c1` (stereo not given) gave D1 agonist 3, D1 potentiator 6 and D1 antagonist -33*.
Screening CN(c1ccccc1)S(=O)(=O)c1cccc(C(=O)Nc2ccc(N3CCOCC3)cc2)c1 returned D1 agonist 7, TRPV1 PAM -17, D1 potentiator -4, D1 antagonist -26 and TRPV1 agonist 28.
CCOC(=O)c1ccc(Nc2nnc(C(C)(C)C)c(=O)[nH]2)cc1 was read as D1 agonist 18, TRPV1 PAM -7, D1 potentiator -9, D1 antagonist -56* and TRPV1 agonist inconclusive.
COC(=O)c1nc(NC(=O)c2ccc(Br)cc2)n[nH]1 was read as D1 agonist 0, TRPV1 PAM 16, D1 potentiator -3, D1 antagonist 1 and TRPV1 agonist -1.
`CCOCCCNC(=O)C(c1ccccc1)N1Cc2ccccc2C1=O` (stereo not given) gave D1 agonist -2, D1 potentiator 0 and D1 antagonist -9.
`O=C(CCS(=O)(=O)Cc1ccc(Cl)cc1)NCCCN1CCN(c2ccccc2F)CC1` gave D1 agonist 51*, TRPV1 PAM 13, D1 potentiator -22, D1 antagonist -59* and TRPV1 agonist -8.
